# According to PubChem BioAssay (NCATS):
# Results filed as inconclusive are left out. Entries that show only a call come without a potency. Activity calls are given as the source filed them. Calls follow the shape of the dose curve; as a rule, active = well fitted inhibition curve with a large enough effect; inconclusive = small, poorly fitted or top-dose-only effect; inactive = no such curve, though single readings can be large or run the other way.
# Assay: NS1 protein of Zika virus - qHTS assay to identify small molecule inhibitors in human HEK 293 cells (AID 1347053); also: nearly all actives have a fitted effect of over 55% in size
# Conditions: HEK293 ZIKV MR766 infection, NS1 TR-FRET, 24 h; series mostly up to 46.1 µM
# Method in brief: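 In this cell-based screen, HEK 293 cultures received compound for one hour before Zika MR766 at MOI = 0.5. NS1 was quantified 24 hours later by TR-FRET, normalized to virus-free wells and infected wells.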
row,SMILES,Potency
1,CC(=O)OCC(=O)Nc1cc(C#N)cc(NC(=O)COC(C)=O)c1Cl,inactive
2,CCN1C(=O)c2ccccc2C1Nc1ccc(OCCN2CCCCC2)cc1 (centres undefined),inactive
3,CC(=O)Nc1ccn(C2COC(COC(=O)c3ccccc3)O2)c(=O)n1 (centres undefined),inactive
4,O=C(CCCCCCCCC#CI)Oc1ccccc1,inactive
5,CN(CC1(C)CCCO1)S(=O)(=O)c1ccc(Cl)c(S(N)(=O)=O)c1 (centres undefined),inactive
6,O=C(O)Cc1ccccc1Oc1ccc(Cl)cc1Cl,inactive
7,CO/N=C(/C(=O)N[C@@H]1C(=O)N2C(C(=O)O)=C(Cn3nnc(C)n3)CS[C@H]12)c1csc(N)n1,inactive
8,CC(C)=CCNc1ncnc2c1ncn2[C@@H]1O[C@H](CO)[C@@H](O)[C@H]1O,inactive
9,C=CC[N+]1([C@H]2C[C@H]3[C@@H]4CC[C@H]5C[C@H](OC(C)=O)[C@@H](N6CCCCC6)C[C@]5(C)[C@H]4CC[C@]3(C)[C@H]2OC(=O)CC)CCCCC1,inactive
10,Cn1cnc2c(NCc3ccccc3)nc(NCCO)nc21,inactive
11,COc1cc(NS(=O)(=O)c2ccc(N)cc2)nc(C)n1,inactive
12,CN(C)c1cc2c(Nc3ccc4c(cnn4Cc4ccccc4)c3)ncnc2cn1,inactive
13,COc1cc(C(=O)OC(COCCC(C)C)CN2CCOCC2)cc(OC)c1OC (centres undefined),inactive
14,CCOC(=O)c1ccc(OCCN2C[C@H](O)[C@@H](O)[C@H](O)[C@H]2CO)cc1,inactive
15,CN(C)C(=O)CNC(=O)Cc1ccccc1,inactive
16,CO[C@]1(NC(=O)CSC(F)F)C(=O)N2C(C(=O)O)=C(CSc3nnnn3CCO)CO[C@H]21,inactive
17,CCCCC(O)/C=C(C)/C=C/C=C/C(=O)N1CCCC1=O (centres undefined),inactive
18,CC(=O)O[C@@H]1C(=O)O[C@@H]2[C@H]1OC(=O)[C@@H]2OC(C)=O,inactive
19,Nc1ncnc2n[nH]c(Nc3ccc(F)cc3)c12,inactive
